This assay can be described thus: qHTS Assay for Compounds Blocking the Interaction Between CBF-beta and RUNX1 for the Treatment of Acute Myeloid Leukemia: ME-1 cellular proliferation, SAR for Probe. The note with it: ME-1 cell proliferation, ATP luminescence, 48 h; series mostly up to 56.1 µM. The source says:
NIH Chemical Genomics Center [NCGC] NIH Molecular Libraries Probe Production centers Network [MLPCN] MLPCN Grant: X01MH083259-01 Assay Submitter (PI): Paul Liu NCGC Assay Overview: Core Binding Factor (CBF) abnormalities are associated with 20-25% of all acute myeloid leukemias (AML), of which 5-10% are further sub classified as acute myelomonocytic leukemia with eosinophilia, also known as M4Eo in the FAB classification scheme. This subtype of leukemia is usually associated with chromosome 16 inversion (p13:q22). Chromosome 16 inversion results in formation of the fusion oncogene CBFB-MYH11, which encodes the fusion protein CBF-beta-SMMHC. […] It has been hypothesized that the interference of CBF-beta and RUNX1 binding could have therapeutic implications for patients with CBF mediated leukemias. We developed a CBF-beta and RUNX1 binding assay in AlphaScreenTM format and optimized it for high throughput screening to search for inhibitors. […]
NCGC Assay protocol: 2uL/well media was dispensed per well into 1536-well white solid-bottom plates using Multidrop Combi dispenser. […] The plates were incubated at 37 °C with 5% CO2 and 95% humidity for 48 hours, and then ATP content was measured following the addition of 4uL/well of ATPlite reagent and a 20 min incubation on a ViewLux plate reader.
On the technique in general: qHTS replaces the single test concentration by a dilution series.

Data on two compounds can be found in PubChem BioAssay AID504371 (National Center for Advancing Translational Sciences (NCATS), 2011).

Records with an inconclusive call do not appear. Where a call stands in place of a potency, no number is given. Activity calls are given as the source filed them. Calls follow the shape of the dose curve; as a rule, active = well fitted curve in the direction sought with a large enough effect; inconclusive = small, poorly fitted or top-dose-only effect, or another doubt; inactive = no such curve, though single readings can be large or run the other way.

Take `CCc1sc(N)nc1-c1ccc(OC)cc1`: the Potency result is “inactive”.

Take `Nc1ccc(Cl)cc1C(=O)c1ccc[nH]1`: the Potency was 109 µM (active).
